Inconclusive results are not listed. A call without a number means that no potency is given here. The source made the active and inactive calls. Calls follow the shape of the dose curve; as a rule, active = well fitted inhibition curve with a large enough effect; inconclusive = small, poorly fitted or top-dose-only effect; inactive = no such curve, though single readings can be large or run the other way.
Biological target: Ubiquitin carboxyl-terminal hydrolase 2 (Homo sapiens) (UniProt O75604)
Assay: Confirmation Concentration-response Assay for Inhibitors of Ubiquitin-specific Protease USP2a
Settings: USP2 core, Ub-PLA2 coupled fluorescence, NBD C6-HPC; series mostly up to 38.3 µM
Description: NIH Molecular Libraries Screening Centers Network [MLSCN] NIH Chemical Genomics Center [NCGC] MLSCN Grant: XO1-MH079852-01 PI Name: Nicholson, Ben. Progenra Inc, Malvern, PA NCGC Assay Overview: Homeostasis of cellular proteins is maintained through a combination of synthesis and degradation. The pathway that accounts for the majority of protein degradation is the ubiquitin-proteasomal pathway. Ubiquitin (Ub) is highly conserved in all cells and the generation of a multi-Ub chain typically targets proteins for degradation by the proteasome. However, ubiquitination is highly reversible and dynamic. Deubiquitination, the reverse process, is catalyzed through the action of enzymes referred to as isopeptidases or deubiquitinating enzymes (DUBs). This group of enzymes is collectively responsible for maintaining adequate pools of free ubiquitin and regulating the ubiquitination status of cellular proteins. The class of DUBs referred to as the ubiquitin-specific proteases (USP) family functions endoproteolytically to cleave Ub chains from a wide range of protein substrates. USP2a deubiquitinates fatty acid synthase (FASN) which has recently been identified as an emerging oncology target. To identify inhibitors of USP2a a cell-free assay was employed. […] The reporter enzyme chosen is phospholipase A2 (PLA2), which has an absolute requirement for a free amino terminus. Thus, fusion of a UBL to the N-terminus of PLA2 inactivates PLA2. When the UBL-PLA2 reporter enzyme is cleaved by USP2, the activated reporter can subsequently act on its substrate, which is the commercially available NBD C6-HPC (Invitrogen). Thus, this coupled assay gives a fluorescent read-out, which is generated through the cleavage of the PLA2 reporter enzyme. The assay, developed by Progenra, Inc. uses Ub-PLA2 and USP2a at near equal and low (nM) amounts and has been licensed for sale by LifeSensors, Inc. as the Ub-IsoPro1 kit.
NCGC Assay Protocol Summary: The assay buffer, prepared fresh at the day of the assay, contains 20mM Tris-HCl pH 8.0, 2mM CaCl2, 2mM beta-Mercaptoethanol, 0.1% DMSO. 3ul of 40nM (20nM final) USP2 core, which is stored on ice, is dispensed into a medium-binding black solid Kalypsys 1,536 well plate using the Kalypsys dispenser. The assay plate is then pinned with 23nL compound with the Kalypsys pintool in columns 5-48. The controls are pinned as follows: column 1&2 two-fold dilutions of 2M NEM in duplicate; column 3 DMSO; column 4 2M NEM (final concentration […]). The assay plate is incubated at RT for 30min. Subsequently, 3uL of 40nM (20nM final) Ub-PLA2 and 40uM (20uM final) NBD C6-HPC (stored on ice and protected from light) were dispensed into the plate using the Kalypsys dispenser. Plates were read immediately (0 Hour) on an Envision (Perkin Elmer) plate reader using the following wavelengths Ex 460nm /Em 535nm. Then, the assay plates were incubated for 2.5 hours and read again on the Envision using the same settings Data were normalized to the to AC100 inhibition (NEM). Concentration-response curves were fitted to the normalized data and the concentration-response curves were then classified based on curve quality (r2), response magnitude and degree of measured activity. The time zero reading was used to flag fluorescence artifacts. Keywords: ubiquitination, deubiquitination, proteases, profluorescent, MLSMR, MLSCN, NIH Roadmap, qHTS, NCGC

Chain of Ubiquitin carboxyl-terminal hydrolase 2 (Homo sapiens) (O75604 whole entry, looked up): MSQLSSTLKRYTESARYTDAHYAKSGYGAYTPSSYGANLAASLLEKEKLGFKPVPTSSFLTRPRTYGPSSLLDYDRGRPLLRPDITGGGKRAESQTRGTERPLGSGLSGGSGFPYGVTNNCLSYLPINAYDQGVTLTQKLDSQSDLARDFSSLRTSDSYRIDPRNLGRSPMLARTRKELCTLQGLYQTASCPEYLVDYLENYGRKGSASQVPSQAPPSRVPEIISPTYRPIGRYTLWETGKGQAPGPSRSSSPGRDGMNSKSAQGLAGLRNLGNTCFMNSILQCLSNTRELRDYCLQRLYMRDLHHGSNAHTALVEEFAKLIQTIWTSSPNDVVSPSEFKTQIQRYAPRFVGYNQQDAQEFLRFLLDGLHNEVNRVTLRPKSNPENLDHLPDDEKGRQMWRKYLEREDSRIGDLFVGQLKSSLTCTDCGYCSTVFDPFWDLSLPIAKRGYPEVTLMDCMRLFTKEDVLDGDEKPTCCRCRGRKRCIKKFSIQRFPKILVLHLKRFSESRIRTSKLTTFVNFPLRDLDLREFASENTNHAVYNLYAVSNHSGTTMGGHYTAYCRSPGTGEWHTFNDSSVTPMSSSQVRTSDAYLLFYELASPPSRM

| SMILES | Potency |
| --- | --- |
| CCOC(=O)C1CCCN(c2c(C(=O)c3ccc(C)cc3)cnc3ccc(OCC)cc23)C1 (centres undefined) | 3.16 µM (active) |
| Cc1ccc([C@H]2Nc3ccc(S(=O)(=O)Nc4cccc(Cl)c4C)cc3[C@H]3C=CC[C@H]32)cc1 | 7.94 µM (active) |
| Oc1c(C(Nc2ccccn2)c2ccccc2F)ccc2cccnc12 (centres undefined) | inactive |
| CCCCCC(=O)N1c2ccccc2C(C)(c2ccccc2)CC1(C)C (centres undefined) | 12.6 µM (active) |
| COC(=O)c1c(NC(=O)CS(=O)(=O)c2ccc(C)cc2)sc2c1CCCCC2 | inactive |
| CCc1ccc(C(=O)c2c(N)c(-c3nc(-c4ccc5c(c4)OCO5)cs3)c3ccccn23)cc1 | inactive |
| CCS(=O)(=O)c1nc(S(=O)(=O)c2ccc(C)cc2)c(NCC(C)C)s1 | 2.82 µM (active) |
| COc1ccc(Cl)cc1NC(=O)CSc1nc(=O)[nH]c2c1CCC2 | inactive |
| O=C(CCS(=O)(=O)c1ccccc1)N(Cc1cccnc1)c1nc2c(Cl)cccc2s1 | inactive |
| Cc1ccc(-n2nc3c(=O)n(CCCC(=O)NCCc4ccccc4Cl)nc(C)c3c2C)cc1 | 11.2 µM (active) |
| CCC(C)NC(=O)CSc1nc2cc3c(cc2c(=O)n1Cc1ccc(C(=O)NCCc2ccc(OC)c(OC)c2)cc1)OCO3 (centres undefined) | inactive |
| COc1ccc(C(=O)/C=C/c2cn(CC(O)CN(CC(C)C)CC(C)C)c3ccccc23)cc1OC (centres undefined) | 12.6 µM (active) |
| Cc1ccc(S(=O)(=O)Cc2nc(-c3ccc(C(=O)NCc4ccccc4F)cc3)oc2C)cc1 | 14.1 µM (active) |
| Cc1cc(C)c2nc(N(Cc3cccnc3)C(=O)CCS(=O)(=O)c3ccccc3)sc2c1 | inactive |
